# Structures can show the parent of a compound that is named as a salt.
# Tested on: Danio rerio Tg(wt1b:EGFP) embryo, pronephros
# Test: fraction of imaged embryos annotated as normal kidney; higher = less nephrotoxic; extreme values may be limits of the assay
# Details: 25 µM; exposure: 24-48 hpf
# Outline: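 From 24 to 48 hpf at 28.5°C, dechorionated Tg(wt1b:EGFP) zebrafish embryos in 12-well plates were kept in 5 mM HEPES-buffered E3 with 0.003% PTU, 0.5% DMSO and 25 μM compound. Pronephroi were imaged by widefield fluorescence at 470 nm and judged by eye from maximum projections. Reported is the proportion of embryos per treatment in the normal-kidney category.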
row,SMILES,fraction of imaged embryos annotated as normal kidney
1,CC(=O)OC(C)C[N+](C)(C)C (stereo not given) [Methacholine chloride],0.833
2,CCCc1cc(C(N)=S)ccn1 [Prothionamide],0.917
3,CC(N/C(=N\C#N)Nc1ccncc1)C(C)(C)C (stereo not given) [Pinacidil],0.727
4,CC(COc1ccccc1)N(CCCl)Cc1ccccc1 (stereo not given) [Phenoxybenzamine hydrochloride],0.583
5,CN1CCN(C(c2ccccc2)c2ccccc2)CC1 [Cyclizine hydrochloride],0.833
6,Cc1cc(NC(=O)C2=C(O)c3ccccc3S(=O)(=O)N2C)no1 [Isoxicam],0.917
7,CN(C)CCC(c1ccc(Br)cc1)c1ccccn1 (stereo not given) [Brompheniramine maleate],1
8,CCOc1ccc(NC(C)=O)cc1 [Phenacetin],0.667
9,Cc1cc(NS(=O)(=O)c2ccc(N)cc2)no1 [Sulfamethoxazole],0.833
10,CN1CCN2c3ccccc3Cc3ccccc3C2C1 (stereo not given) [Mianserine hydrochloride],0.833
11,CCC1(C)CC(=O)NC1=O (stereo not given) [Ethosuximide],0.833
12,CN(C)CCOC(c1ccccc1)c1ccccc1 [Diphenhydramine hydrochloride],0.75
13,CC(C(=O)O)c1ccc2c(c1)Cc1cccnc1O2 (stereo not given) [Pranoprofen],0.583
14,CCN(CC)Cc1cc(Nc2ccnc3cc(Cl)ccc23)ccc1O [Amodiaquin dihydrochloride dihydrate],0.917
15,CC(=O)OCC(=O)NCCCOc1cccc(CN2CCCCC2)c1 [Roxatidine Acetate hydrochloride],0.667

# Reference: the supplement of paper PMC7366291
